Test results taken from PubChem BioAssay (NCATS).
A number with no mark means an inactive call. Results filed as inconclusive are left out. Active and inactive are the calls of the source. Unless noted, calls come from the whole dose curve; as a rule, active = well fitted curve in either direction with a large enough effect (not every such curve was filed as active); inconclusive = small, poorly fitted or top-dose-only effect, or another doubt; inactive = flat fitted curve, though single readings scatter.

Legend:
[1] = biological target: Lysosomal acid glucosylceramidase (Homo sapiens) (UniProt P04062); experiment: Glucocerebrosidase-p2 (AID 348; in the data active = potency below about 10 µM; note: potency is the fitted concentration of half-maximal effect); details: purified GBA, blue fluorogenic substrate, 40 min
Chain of Lysosomal acid glucosylceramidase (Homo sapiens) (P04062 whole entry, looked up): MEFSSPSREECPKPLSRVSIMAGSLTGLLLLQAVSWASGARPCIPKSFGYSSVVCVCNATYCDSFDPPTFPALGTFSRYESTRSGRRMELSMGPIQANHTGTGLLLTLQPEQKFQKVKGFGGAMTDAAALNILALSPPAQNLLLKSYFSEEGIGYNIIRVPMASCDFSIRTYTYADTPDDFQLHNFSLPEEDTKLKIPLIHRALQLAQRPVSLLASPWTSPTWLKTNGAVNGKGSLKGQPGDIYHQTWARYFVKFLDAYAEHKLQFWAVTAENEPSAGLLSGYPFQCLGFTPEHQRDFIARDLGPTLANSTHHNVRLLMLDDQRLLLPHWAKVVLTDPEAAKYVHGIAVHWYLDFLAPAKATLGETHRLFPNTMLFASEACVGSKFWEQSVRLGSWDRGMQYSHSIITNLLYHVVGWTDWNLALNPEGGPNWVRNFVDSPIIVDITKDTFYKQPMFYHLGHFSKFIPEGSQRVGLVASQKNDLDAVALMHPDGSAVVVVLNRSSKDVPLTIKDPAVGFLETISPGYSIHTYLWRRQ
Summary of the method: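 Normal human glucocerebrosidase (0.2 nM) with blue fluorogenic substrate (80 uM final) in citrate/phosphate pH 5.9 with 10mM sodium taurocholate, 0.01% tween-20; 40 min RT, NaOH/glycine stop; fluorescence Ex 365/Em 440; AC50 from a titration from 0.6 nM upwards.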

[2] = AP1 Signaling Pathway (AID 357); details: ME-180 AP-1-bla reporter, EGF-induced, beta-lactamase ratio, 5 h; at 7.69 µM (top of the series) unless noted;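 note: ME-180 reporter cells stimulated with EGF at its EC50 level; % is set by controls: 0 for no effect and ±100 for the full control effect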
Summary of the method: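 Modulation of EGF-driven AP-1 transcription was assessed with a beta-lactamase reporter in ME-180 cells. Compound and EC50 EGF were co-incubated 5 hours at 37 °C before 2.5-hour CCF4 loading at room temperature and dual-emission reading.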

[3] = NFAT Signaling Pathway (AID 444); details: Jurkat NFAT-bla M1, carbachol, beta-lactamase ratio, 5 h; at 7.69 µM (top of the series) unless noted;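 note: carbachol stimulus at about its EC50 of 1 µM final; % is set by controls: 0 for no effect and ±100 for the full control effect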
Summary of the method: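 Read-out: CCF4 FRET ratio (460 nm/530 nm) after 1 h RT dye loading, used for %activity and AC50 from titration series. Cells: Jurkat NFAT-β-lactamase/M1 line, treated with compound plus 1 uM carbachol for 5 h, 37 °C.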

[4] = Stat Signaling Pathway (AID 446); details: ME-180 SIE beta-lactamase reporter, IL-6 stimulated, 5 h; at 7.69 µM (top of the series) unless noted;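 note: ME-180 cervical cancer cells given 40 pM IL-6 alongside compound; SIE-controlled beta-lactamase reporter measured as 460/530 nm FRET emission ratio; % is set by controls: 0 for no effect and ±100 for the full control effect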
Summary of the method: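 FRET read-out (405 nm excitation, 460/530 nm emission) of a beta-lactamase reporter under a STAT-inducible element in ME-180 cervical carcinoma cells. Cells with compound receive 40 pM IL-6 for 5 h. Values are normalised to AC90 stimulation and AC90 JAK-inhibitor controls.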

[5] = biological target: Glucocorticoid receptor (Homo sapiens) (UniProt P04150); experiment: GR-GFP Redistribution (AID 450;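 active = compounds whose dose series gives a full or clear partial fitted curve of increased nuclear translocation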; note: potency is the fitted concentration of half-maximal effect); details: U2OS GR-GFP nuclear translocation, laser cytometry, 2 h
Chain of Glucocorticoid receptor (Homo sapiens) (P04150 whole entry, looked up, the tested form may be a part): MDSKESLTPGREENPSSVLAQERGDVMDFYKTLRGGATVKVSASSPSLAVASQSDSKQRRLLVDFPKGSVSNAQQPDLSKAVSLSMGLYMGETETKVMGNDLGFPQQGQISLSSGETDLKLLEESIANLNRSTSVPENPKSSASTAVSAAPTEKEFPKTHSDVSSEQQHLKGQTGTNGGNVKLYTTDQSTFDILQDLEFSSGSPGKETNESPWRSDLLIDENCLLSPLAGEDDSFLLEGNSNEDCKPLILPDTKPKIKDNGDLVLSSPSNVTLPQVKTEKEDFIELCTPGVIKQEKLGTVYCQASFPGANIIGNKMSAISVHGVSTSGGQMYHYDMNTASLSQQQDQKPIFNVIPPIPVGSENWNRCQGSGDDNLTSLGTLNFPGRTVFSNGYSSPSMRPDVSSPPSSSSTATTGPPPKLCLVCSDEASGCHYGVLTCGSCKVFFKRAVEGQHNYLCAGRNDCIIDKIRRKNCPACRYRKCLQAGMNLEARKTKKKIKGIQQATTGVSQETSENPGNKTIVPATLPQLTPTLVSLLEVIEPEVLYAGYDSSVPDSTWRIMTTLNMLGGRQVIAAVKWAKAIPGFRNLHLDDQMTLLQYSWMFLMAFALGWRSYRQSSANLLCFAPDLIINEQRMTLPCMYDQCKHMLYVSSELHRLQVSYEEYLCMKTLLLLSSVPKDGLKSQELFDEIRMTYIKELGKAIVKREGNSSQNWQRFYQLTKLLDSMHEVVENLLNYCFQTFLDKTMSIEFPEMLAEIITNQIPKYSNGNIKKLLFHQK

[6] = biological target: Glucocorticoid receptor (Homo sapiens) (UniProt P04150); experiment: GR-EFC Redistribution (AID 451; calls by dose curve; note: potency is the fitted concentration of half-maximal effect); details: CHO-K1 GR-EFC translocation, beta-gal luminescence, 2 h
Summary of the method: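 Translocation of GR-ED fusion to nuclear EA restores b-gal, read by luminescence after 1 h room-temperature detection. Engineered CHO-K1 biosensor cells, 1,000/well, exposed 2 h at 37 C to titrations up to 46 uM final.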

[7] = biological target: Mitogen-activated protein kinase 10 (Mus musculus) (UniProt Q61831); experiment: JNK3 AlphaScreen Assay (AID 530); details: JNK3 lysate, c-Jun phosphorylation; series mostly up to 11.4 µM;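 note: kinase came from lysate of stimulated human HepG2 cells; signal reports phosphorylation of biotinylated GST-cJun 1-79 at Ser73 with 10 µM ATP; % is set by controls: 0 for no effect and ±100 for the full control effect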
Summary of the method: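 qHTS titrations with 15 min compound pre-incubation before adding ATP (10 uM final). Read-out: AlphaScreen of Ser73-phosphorylated biotin-GST-cJun using HepG2 lysate JNK3 activated by IL-1β and TNFα.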

[8] = biological target: 3',5'-cyclic-AMP phosphodiesterase 4B (Homo sapiens) (UniProt Q07343); experiment: qHTS Assay for Inhibitors of PDE-IV (AID 607; active = well fitted activation curve with a large enough effect in the main read-out, with a control signal flat, not every such curve was filed as active; note: % of control where 0% means no effect); details: HEK293 ACTOne CNG channel cells, membrane potential fluorescence; series mostly up to 22.9 µM
Chain of 3',5'-cyclic-AMP phosphodiesterase 4B (Homo sapiens) (Q07343 whole entry, looked up): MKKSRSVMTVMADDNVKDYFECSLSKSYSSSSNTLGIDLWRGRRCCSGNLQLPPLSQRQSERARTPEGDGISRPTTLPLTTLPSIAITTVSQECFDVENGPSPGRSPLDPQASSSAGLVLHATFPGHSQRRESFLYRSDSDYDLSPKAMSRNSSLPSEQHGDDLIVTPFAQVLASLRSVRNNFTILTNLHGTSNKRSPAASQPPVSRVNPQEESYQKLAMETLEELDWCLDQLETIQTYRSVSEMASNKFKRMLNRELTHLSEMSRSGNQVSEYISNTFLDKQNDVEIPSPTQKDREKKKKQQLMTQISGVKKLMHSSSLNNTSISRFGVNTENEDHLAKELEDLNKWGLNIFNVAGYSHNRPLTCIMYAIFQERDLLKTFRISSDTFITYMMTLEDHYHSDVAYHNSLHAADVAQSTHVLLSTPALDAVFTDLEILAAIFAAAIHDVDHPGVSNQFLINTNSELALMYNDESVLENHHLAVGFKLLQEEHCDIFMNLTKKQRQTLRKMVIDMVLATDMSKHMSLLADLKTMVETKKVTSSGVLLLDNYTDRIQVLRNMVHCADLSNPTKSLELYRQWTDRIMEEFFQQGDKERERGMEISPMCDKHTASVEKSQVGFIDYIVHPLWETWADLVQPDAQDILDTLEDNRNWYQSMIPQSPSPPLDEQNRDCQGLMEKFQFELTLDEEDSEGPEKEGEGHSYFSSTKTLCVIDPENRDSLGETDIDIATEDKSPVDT
Summary of the method: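 Cell-based read-out of cAMP via a modified cyclic nucleotide-gated channel and membrane potential dye (535/590 nm) in HEK293 cells expressing PDE4 endogenously. Compounds tested up to 22.9 uM final; 100 uM RO 20-1724 reference.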

[9] = biological target: Cytochrome P450 3A4 (Homo sapiens) (UniProt P08684); experiment: qHTS Assay for Activators of Cytochrome P450 3A4 (AID 885; active = well fitted curve in the direction sought with a large enough effect; an effect the other way counts as inactive or inconclusive; note: nearly all actives have a fitted effect of over 65% in size); details: recombinant CYP3A4, Luciferin-PPXE luminescence, 60 min; series mostly up to 11.4 µM
Chain of Cytochrome P450 3A4 (Homo sapiens) (P08684 whole entry, looked up): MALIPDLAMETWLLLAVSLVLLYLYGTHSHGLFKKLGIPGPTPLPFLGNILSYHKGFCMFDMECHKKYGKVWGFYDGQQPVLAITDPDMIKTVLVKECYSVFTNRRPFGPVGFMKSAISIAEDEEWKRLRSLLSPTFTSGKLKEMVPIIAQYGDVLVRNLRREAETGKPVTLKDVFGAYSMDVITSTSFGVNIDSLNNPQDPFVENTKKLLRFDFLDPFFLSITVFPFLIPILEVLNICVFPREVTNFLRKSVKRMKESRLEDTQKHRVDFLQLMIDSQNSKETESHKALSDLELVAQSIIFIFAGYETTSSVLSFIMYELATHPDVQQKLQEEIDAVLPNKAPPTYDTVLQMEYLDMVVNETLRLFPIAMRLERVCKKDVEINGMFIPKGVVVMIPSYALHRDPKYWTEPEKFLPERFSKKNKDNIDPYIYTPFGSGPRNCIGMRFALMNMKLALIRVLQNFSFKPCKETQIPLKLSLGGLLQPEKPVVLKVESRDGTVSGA
Summary of the method: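 Luminescent readout of luciferin formed from 25 uM Luciferin-PPXE (KM level) by 20 nM CYP3A4 in 200 mM KPO4, with 60 min NADPH-driven reaction at room temperature after 10 min compound exposure. Ketoconazole (57 uM) defined 100% inhibition.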

[10] = biological target: Cytochrome P450 2D6 (Homo sapiens) (UniProt P10635); experiment: qHTS Assay for Inhibitors and Substrates of Cytochrome P450 2D6 (AID 891; active = well fitted curve in the direction sought with a large enough effect; an effect the other way counts as inactive or inconclusive; note: potency is the fitted concentration of half-maximal effect; nearly all actives have a fitted effect of over 60% in size); details: recombinant CYP2D6, luciferin-ME EGE luminescence; series mostly up to 11.4 µM
Chain of Cytochrome P450 2D6 (Homo sapiens) (P10635 whole entry, looked up): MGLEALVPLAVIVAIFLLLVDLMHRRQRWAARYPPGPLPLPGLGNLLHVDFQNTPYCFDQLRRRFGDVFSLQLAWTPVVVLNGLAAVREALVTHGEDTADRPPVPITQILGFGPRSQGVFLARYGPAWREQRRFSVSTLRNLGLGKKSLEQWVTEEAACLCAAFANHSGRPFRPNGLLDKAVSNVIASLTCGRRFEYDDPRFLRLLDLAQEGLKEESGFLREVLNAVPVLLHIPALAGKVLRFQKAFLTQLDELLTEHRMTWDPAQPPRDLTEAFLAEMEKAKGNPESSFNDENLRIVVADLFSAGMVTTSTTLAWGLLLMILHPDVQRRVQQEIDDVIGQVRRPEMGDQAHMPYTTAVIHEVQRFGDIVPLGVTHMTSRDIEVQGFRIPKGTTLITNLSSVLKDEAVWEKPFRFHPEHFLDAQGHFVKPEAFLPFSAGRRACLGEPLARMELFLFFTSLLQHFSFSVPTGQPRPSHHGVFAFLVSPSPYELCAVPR
Summary of the method: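 Luminescent read-out of luciferin formed by 5 nM human CYP2D6 demethylating 30 uM Luciferin-ME EGE (Km level) over 60 min at room temperature after NADPH regeneration addition. Data normalized to full inhibition by 1.43 uM quinidine.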

[11] = biological target: Cytochrome P450 2C19 (Homo sapiens) (UniProt P33261); experiment: qHTS Assay for Inhibitors and Substrates of Cytochrome P450 2C19 (AID 899; active = well fitted curve in the direction sought with a large enough effect; an effect the other way counts as inactive or inconclusive; note: potency is the fitted concentration of half-maximal effect; nearly all actives have a fitted effect of over 60% in size); details: recombinant CYP2C19, luciferin-H EGE luminescence; series mostly up to 11.4 µM
Chain of Cytochrome P450 2C19 (Homo sapiens) (P33261 whole entry, looked up): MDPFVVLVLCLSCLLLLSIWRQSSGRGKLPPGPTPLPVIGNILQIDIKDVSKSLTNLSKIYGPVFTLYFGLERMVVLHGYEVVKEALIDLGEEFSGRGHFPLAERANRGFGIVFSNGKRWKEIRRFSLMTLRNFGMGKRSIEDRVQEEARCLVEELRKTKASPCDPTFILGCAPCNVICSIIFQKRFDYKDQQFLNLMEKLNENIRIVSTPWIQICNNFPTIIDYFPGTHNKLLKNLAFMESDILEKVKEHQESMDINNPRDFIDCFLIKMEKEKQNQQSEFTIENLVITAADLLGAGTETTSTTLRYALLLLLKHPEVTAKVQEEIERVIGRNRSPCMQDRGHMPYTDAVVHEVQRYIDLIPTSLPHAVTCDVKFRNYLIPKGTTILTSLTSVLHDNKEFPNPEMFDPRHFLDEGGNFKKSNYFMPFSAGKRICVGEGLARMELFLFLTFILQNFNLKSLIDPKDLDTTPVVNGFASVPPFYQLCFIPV
Summary of the method: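 Reactions contain 5nM enzyme, 10uM Luciferin-H EGE (KM) and 50mM KPO4; compound preincubates 10 min at 37C, NADPH regeneration starts turnover for 60 min. Luminescence after detection reagent gives activity.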

[12] = biological target: Cytochrome P450 2C9 (Homo sapiens) (UniProt P11712); experiment: qHTS Assay for Inhibitors and Substrates of Cytochrome P450 2C9 (AID 883; active = well fitted curve in the direction sought with a large enough effect; an effect the other way counts as inactive or inconclusive; note: potency is the fitted concentration of half-maximal effect; nearly all actives have a fitted effect of over 60% in size); details: recombinant CYP2C9, luciferin-H luminescence, 60 min; series mostly up to 11.4 µM
Chain of Cytochrome P450 2C9 (Homo sapiens) (P11712 whole entry, looked up): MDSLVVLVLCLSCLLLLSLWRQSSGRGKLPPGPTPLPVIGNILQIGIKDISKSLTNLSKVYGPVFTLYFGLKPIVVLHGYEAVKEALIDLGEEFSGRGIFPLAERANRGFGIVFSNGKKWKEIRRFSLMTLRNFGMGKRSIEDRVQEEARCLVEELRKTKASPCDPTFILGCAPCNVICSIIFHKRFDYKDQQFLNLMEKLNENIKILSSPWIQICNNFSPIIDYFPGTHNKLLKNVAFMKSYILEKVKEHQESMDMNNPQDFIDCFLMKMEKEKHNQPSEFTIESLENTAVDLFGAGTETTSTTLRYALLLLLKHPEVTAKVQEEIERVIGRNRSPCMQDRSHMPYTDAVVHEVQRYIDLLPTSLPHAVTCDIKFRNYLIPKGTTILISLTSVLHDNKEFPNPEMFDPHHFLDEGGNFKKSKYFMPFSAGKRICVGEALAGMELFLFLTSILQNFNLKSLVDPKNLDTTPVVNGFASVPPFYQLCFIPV
Summary of the method: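 Turnover of Luciferin-H (100uM, KM) by 10nM human CYP2C9 was measured over 60 min at 37C with NADPH regeneration; inhibitors and some substrates reduce luminescence. Data normalized to sulphaphenazole 57uM.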

[13] = biological target: Cytochrome P450 3A4 (Homo sapiens) (UniProt P08684); experiment: qHTS Assay for Inhibitors and Substrates of Cytochrome P450 3A4 (AID 884; active = well fitted curve in the direction sought with a large enough effect; an effect the other way counts as inactive or inconclusive; note: potency is the fitted concentration of half-maximal effect; nearly all actives have a fitted effect of over 50% in size); details: recombinant CYP3A4, Luciferin-PPXE luminescence; series mostly up to 57.1 µM
Summary of the method: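 Luminescent readout of luciferin produced by CYP3A4 (20 nM) dealkylation of Luciferin-PPXE, 25 uM (its KM). NADPH-driven reaction ran 60 min at RT after 10 min compound preincubation; data scaled to 57 uM ketoconazole as 100% inhibition.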

[14] = qHTS Assay for Identification of Small Molecule Agonists for Hypoxia Response Element Signaling Pathway (AID 914; active = well fitted activation curve with a large enough effect in the signal ratio, with a control signal flat, not every such curve was filed as active; the % refers to the signal ratio; note: % of control where 0% means no effect); details: ME-180 (cervical carcinoma) HRE-bla reporter, beta-lactamase ratio, CoCl2, 17 h; activation: hits give high values
Summary of the method: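 qHTS titration; ME-180 HRE-bla cells; EC50 CoCl2 co-treatment, 17 h at 37 degrees Celsius; CCF4 dye, ex 405nm, em 460nm and 530nm; %Activity from ratio; AC50.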

Row | Structure (SMILES) | Potency [1] [µM] | activity change, negative = inhibition [2] [%] | activity change, negative = inhibition [3] | activity, negative = inhibition [4] [%] | Potency [5] [µM] | Potency [6] [µM] | Potency [7] | Potency [8] | Potency [9] | Potency [10] | Potency [11] | Potency [12] | Potency [13] | activation [14] [%]
1 | O=C(NC1(C(=O)O)CCCC1)c1ccccc1 | > 11.4 | -4.54 | 12% | 6.79 | > 46 | > 9.22 | inactive | inactive |  |  |  |  |  | 
2 | COc1cc(CN2CCCCC2)cc2cc(C(=O)O)c(=O)oc12 | > 11.4 | 17.3 | 15.7% | -2.43 | > 46 | > 9.22 | inactive | inactive |  |  |  |  |  | 
3 | O=C(O)C(F)(F)C(F)(F)C(F)(F)C(F)(F)C(=O)O | > 11.4 | -0.129 | 6.75% | 5.2 | > 46 | > 9.22 | inactive | inactive |  |  |  |  |  | 
4 | O=C(CN1C(=O)c2ccccc2C1=O)[C@@H](O)CN1C(=O)c2ccccc2C1=O | > 11.4 | -10.3 | 13.9% | -0.0648 | > 46 | > 9.22 | inactive | inactive |  |  |  |  |  | 
5 | Cc1ccc(CSC(N)=Nc2ccccc2)cc1C | > 11.4 | 6.56 | -3.46% | -10.5 | > 46 | > 9.22 | inactive | inactive | inactive | 0.794 µM (active) | 2 µM (active) |  |  | 
6 | O=C(O)c1ccccc1-c1ccccc1C(=O)Nc1ccc2c(c1)[nH]c(=O)c1ccccc12 | > 11.4 | -4.06 | 1.08% | -25.4 | > 46 | > 9.22 | inactive | inactive | inactive |  |  |  |  | 
7 | CN(C)CCCN=C(N)N | > 11.4 | 11.7 | 4.78% | 2.14 | > 46 | > 9.22 | inactive | inactive |  |  |  |  |  | 
8 | C[C@@H](C(=O)O)/C(=C/c1ccc2c(c1)OCO2)C(=O)O | > 11.4 | -12.8 | 1.64% | -5.22 | > 46 | > 9.22 | inactive | inactive | inactive |  |  | 2.51 µM (active) |  | 
9 | O=C(O)C(=O)/C=C(\O)c1ccc(Br)cc1 | > 11.4 | -0.263 | 12.1% | 11.6 | > 46 | > 9.22 | inactive | inactive |  |  |  |  |  | 
10 | Cn1c(=S)c2[nH]c(SCCN3C(=O)c4ccccc4C3=O)nc2n(C)c1=O | > 11.4 | 0.578 | -4.22% | 2.07 | > 46 | > 9.22 | inactive | inactive |  |  |  |  |  | 
11 | C[C@H](C(=O)c1ccncc1)c1ccccn1 | > 11.4 | 0.391 | -8.81% | 8.11 | > 46 | > 9.22 | inactive | inactive | inactive |  |  |  |  | 
12 | CN1CCN(c2ncc3nc(CCc4ccccc4)c(=O)n(CCC#N)c3n2)CC1 | > 11.4 | -1.24 | -8.66% | -3.93 | > 9.22 | > 46 | inactive | inactive |  |  |  |  |  | 
13 | CN1CCC(n2[nH]c(-c3ccccc3)c(Cc3ccccc3)c2=O)CC1 | > 11.4 | -1.32 | -82.4% (active) | 11.1 | > 46 | > 9.22 | inactive | inactive | inactive |  |  |  | 3.98 µM (active) | 
14 | CC1=C(/C=C\C(=O)O)C(C)(C)CCC1 | > 11.4 | 4.18 | 11.9% | 0.469 | > 46 | > 9.22 | inactive | inactive |  |  |  |  |  | 
15 | CCN1CCC(O)([C@H](C(=O)O)c2ccccc2)CC1 | > 11.4 | -5.97 | 16.2% | 16.9 | > 46 | > 9.22 | inactive | inactive |  |  |  |  |  | -12.7
